This assay is described as follows: Confirmation Concentration-Response Assay for lipid storage modulators: for probe SAR. The method in brief:
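Cells (5,000/well) received compound plus 1 µL of 400 µM oleic acid and were incubated 18–24 h at 24 °C. Lipid droplets were stained with BODIPY 493/503 and cells counted with CellTracker Red by laser-scanning cytometry. Percent activity was relative to 20 µM Triacsin C (100% inhibition).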

The structures appear in SMILES notation. Records with an inconclusive call do not appear. Active and inactive are the calls of the source. Calls come from the whole dose curve; as a rule, active = well fitted inhibition curve with a large enough effect; inconclusive = small, poorly fitted or top-dose-only effect, or effect the other way; inactive = no such curve, though single readings can be large or run the other way.

With `CCOC(=O)C1CCN(C(=O)C2(NC(=O)NCc3ccccc3)CCCCC2)CC1`, the Potency was 4450 nM (active).

Regarding `CCOc1ccc(CCNC(=O)c2cc3sccc3n2C)cc1OCC`, the Potency is 499 nM (active).

As to `COc1ccc(CCNC(=O)c2cc3sccc3n2Cc2ccc(F)cc2)cc1OC`, the Potency is 499 nM (active).

With `CCOc1ccc(CCNC(=O)c2cc3sccc3n2Cc2cccnc2)cc1OCC`, the Potency is 353 nM (active).

In the case of `O=C(NC1CCCc2c1cnn2-c1cc(F)cc(F)c1)c1ccc(F)cc1Cl` (stereo unspecified), the Potency was 2230 nM (active).

In the case of `CCOc1ccc(CCNC(=O)C2COc3ccccc3O2)cc1OCC` (stereo unspecified), the Potency was 11200 nM (active).
